Assay results from the supplement of paper PMC6555819.

Columns and labels:
Test in all cases: PBM binding z-score (relative to random genomic background probes); higher = stronger binding; sequences stand for … in GC…GCGATTGACAGCGTAGAATGAAGG
[1] = system: RARb homodimer (NR concentration 270 nM)
Summary of the method: (§1)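 Binding z-scores were set against random background probes. The data came from custom Agilent 4×180K protein-binding microarrays carrying double-stranded probes with 34-nt variable regions, incubated 1 h with ligand-free nuclear receptor dimers. Partner-specific antibodies detected binding, and scanned fluorescence was regression-normalized.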

[2] = system: RARg:RXRa (NR concentration 270 nM, RXRa partner concentration 90 nM)
Summary of the method: as §1

[3] = system: RARg homodimer (NR concentration 270 nM)
Summary of the method: as §1

[4] = system: RXRa DBDmut IVT, anti-RXR (DBD mutation: RXRa K156A/R161A, NR concentration 90 nM)
Summary of the method: as §1

[5] = system: RXRa homodimer (NR concentration 180 nM)
Summary of the method: as §1

[6] = system: THRa:RXRa (NR concentration 90 nM, RXRa partner concentration 90 nM)
Summary of the method: as §1

[7] = system: THRa homodimer (NR concentration 90 nM)
Summary of the method: as §1

[8] = system: VDR homodimer (NR concentration 270 nM)
Summary of the method: as §1

Sequence	PBM binding z-score [1]	PBM binding z-score [2]	PBM binding z-score [3]	PBM binding z-score [4]	PBM binding z-score [5]	PBM binding z-score [6]	PBM binding z-score [7]	PBM binding z-score [8]
TAGCCTAGGGCAGATCGGGCCAGTATACGCTATA	-0.161	0.171	0.578	-1.17	-0.16	2.16	-1.07	-0.532
CCTACTGGGCCTAGGTCATTGATCAGTCAAAGCA	2.06	2.02	1.46	-0.592	1.34	2.07	0.765	0.74
CGAACGAGGGCATGAGTTTATAGCAAATGCCGAT	1.15	1.31	1.81	3.01	1.07	1.42	0.067	4.17
TAACCAAGGTGAAAGGTCGTTGATGCACGCCTTG	2.82	4.47	2.52	0.794	6.28	3.33	0.878	1.5
TAGCCTAGGTCATTCAAGGGCCAGTATAGAAAGC	3.38	5.84	4.64	1.71	3.14	4.3	0.514	1.25
CCTTACGGGTCACTCCAGGTTATGGCATCGGAGT	3.07	4.46	4.54	1.4	4.22	5.16	0.627	1.62
TCTTGGAGATCAATAGAGGTTAAGAAAGTGCGCT	1.39	0.878	0.376	0.544	1.5	3.19	-0.339	0.159
CGTCCAAGGTCAAGGTCAGTGACAGAGACTCGAA	5.06	6.76	7.62	3.72	6.77	4.35	3.7	3.35
CAAACTATGTCAAGAGGTCAAAGTCCGCTTCCCG	4.59	5.95	5.29	2.09	6.87	3.65	1.79	4.22
ACTAGCGGGCCAAGTTTGGGTCACTCAAACAAAG	2.11	2.14	1.65	-0.0414	1.01	2.43	0.811	0.0653
CCAACTGGGCCAAAGGTCATTGATTCCAATGCTC	4.44	5.57	4.82	1.61	5.9	3.07	0.791	2.39
TCGAGTAGGTTAGGGGGATTCAGAATGGCGTCGA	0.809	0.0898	0.376	0.668	0.485	0.871	1.01	0.42
CCTACTGGGCCACGAAAGATCATTGATTCAGTGA	-0.335	-0.154	0.283	-0.361	0.0459	-0.0965	-0.393	-0.52
CGAACTTGGTCAGAACAGGACAGTGAAGGATGAT	0.311	0.432	0.829	-0.105	0.172	1.09	-0.102	-0.116
CGTCATAGTTCAACTAAGGTAACGTAAAGCACGC	2.62	3.44	3.83	2.38	2.7	5.14	1.9	1.51
TAGACTAGGTCATGCGGGCCAGTATAGTGTCGGC	2.66	3.38	4.13	0.0121	2.73	2.84	0.705	0.756
CTCGAAAGGTCGTGCTCAGGTGAATATACCAAAC	3.06	5.46	4.17	2.45	5.01	4.38	1.6	1.27
CAGACTAGGTCACGAAAGGTCAAAGTCGAATGAC	5.63	7.9	8.73	2.27	8.34	4.96	2.29	4.05
ATCTCCAGGTAAAGATAGTTCAGTGAATGCAAAT	1.03	0.342	0.839	0.0268	-0.000636	1.06	0.451	0.711

Sequence	PBM binding z-score [1]	PBM binding z-score [2]	PBM binding z-score [3]	PBM binding z-score [4]	PBM binding z-score [5]	PBM binding z-score [6]	PBM binding z-score [7]	PBM binding z-score [8]
TGAATGAGGTTAGAAGATCAGGGAACGTTGCAAA	0.0495	0.98	0.936	-0.437	1.17	1.13	-0.107	-0.169
CCTGCTAGGTGATGGTCAGCTAATCTACAGTATG	-0.121	-0.189	0.108	-0.024	-0.424	-0.498	-0.545	-0.612
CCTCGGAGGACAACAGAAGGTCAGAGCTGCCAGA	3.55	3.3	3.27	0.274	1.54	2.36	0.481	0.506
GGAACGAGGGCAACTTGATAGCAGAGTTTGATGG	1.42	1.7	2.17	2.2	1.13	1.26	0.0506	1.35
TGTCGGAGGACACGAAGGTCAGAGCTTTCCAGAG	3.4	3.38	4.14	-0.488	1.8	2.92	0.651	0.981
ACTAGTTGGTCAGATGAGGTCACACACAATTCGG	4.39	3.94	3.9	1.44	4.3	4.8	4.95	4.21
TCAGGCAGGTGAAGGTAACTCAGGTACGCAGTCG	0.705	0.13	-0.00372	0.635	0.357	1.52	0.723	0.051
AATACAGGGACACTAGGCCAGAGTAGGTACGAAT	0.487	0.347	0.984	0.0578	-0.151	0.812	0.241	0.347
TAGCCCAGGTCATTGGGCCAGTATAGTACGCATC	2.76	3.9	4.11	2.29	3.37	3.36	1.65	2.16
AGAATGAGGTTATACGTAGCTCAGGGAAGAAAGT	0.301	1.29	0.944	1.7	1.86	1.81	0.226	0.643
ACAGACAGGTGATGACGGTAACTCAGGCTATCAT	0.213	0.122	0.261	-0.0365	0.15	0.339	-0.087	-0.266
CGTCCAATGTCATAGGAGGTCAGTGAAGACAGAT	3.62	3	3.4	0.694	2.17	4.28	0.745	1.64
TCTATTAGCTGAAGGGCAACCGACGAGTCCGTTT	0.986	0.404	0.211	0.755	0.365	-0.0875	-0.551	0.695
GCATATAGGTAATACATGGTGAAAGTCCGATTGT	-0.181	0.00391	0.437	0.319	0.441	0.327	-0.218	0.32
CGTCCAAGGTCAAGGCTAGGTCAGTGAAAGCATT	4.89	7.82	7.4	3.43	6.77	4.49	3.29	2.58
TAGCCTAGGTCGTGGGCCAGTATACCACGCGAAC	0.693	0.842	0.996	-0.872	0.851	0.795	-0.254	-0.53
CGTCCAAGGTCAGCACGTCAGTGAAAGCGACGTG	4	5.13	5.75	2.51	3.83	3.43	1.9	0.904
TCAAGTTGGTCAAAGGTCACACACTCGAAATGCG	5.19	7.2	6.47	2.15	8.37	4.16	1.86	2.4
TCTTGTAGATCAATAGAGGTAAAGAAAGTGCGCT	-0.162	0.0817	0.0168	0.436	0.364	1.9	-0.539	-0.6

Sequence	PBM binding z-score [1]	PBM binding z-score [2]	PBM binding z-score [3]	PBM binding z-score [4]	PBM binding z-score [5]	PBM binding z-score [6]	PBM binding z-score [7]	PBM binding z-score [8]
TAGACTAGGTCATTCAGGGGCCAGTATAGAAAGC	3.07	5.47	4.47	1.33	2.82	3.29	0.816	1.63
AGATCGAGGGCACGCTGAGTTGATAGCAGAGTAG	0.796	1.71	1.86	1.57	0.933	1.63	-0.107	1.65
TCTTGTCGATCAGCAGGTTAAGAAAGCTGGCCAA	0.242	-0.108	-0.509	0.615	0.217	0.316	-0.476	-0.421
CAAACTGGGTCACAGAGGTCAAAGTCCGTGCGTA	5.5	7.14	7.26	3.26	7.99	4.4	2.19	5.91
CGTCGAAGTTCAACTAAGGTAACGTAAAGCACGC	2.89	3.53	3.67	3.86	2.69	4.97	2.11	2.88
TGTGCTAGGTCAGTTGGTCAGCTAACGAGCTGCC	2.66	2.6	3.48	-0.535	0.793	1.14	-0.0529	-0.504
CCTACAGGGCCATTCAGAGGTCATTGATCATATG	4.27	5.34	3.29	1.85	3.85	3.38	1.34	4.16
CGTCCAAGGTCAGAGAGATCAGTGAATGCCGAGT	3.33	4.47	5.03	2.73	3.39	3.31	1.57	1.58
ATCGAAAGATCGAAGGTGAGTATACCCACCCGAA	-0.186	0.34	0.489	-0.722	0.765	0.17	-0.601	-0.259
TCTTGTAGATCAATATAGGTTAAGAAAGTGCGCT	0.819	0.579	0.586	1.31	0.962	1.03	-0.0282	0.0852
CGTCCAGGGTCAATGCTAGGTCAGTGAAAGCATT	4.65	7.39	5.63	2.78	5.37	4.35	1.79	2.33
GCTTACGGGTCAAAGGATATAGCATGAATAGAAT	2.26	4.62	3.96	1.92	5.17	2.22	-0.222	0.703
ATCGTAAGGTCGACGAGGTGAGTATACACCGTTT	2.31	3.18	3.23	1.37	3.01	3.89	2.39	1.63
CCGACTGGGGCATAAGGTTACCAGAAGCCAGCCC	1.99	1.86	1.08	-0.501	1.26	2.28	1.23	-0.301
CCGACTGGGGAATAAGGTTACCATAAGCCAGCCC	1.02	0.435	0.223	-0.297	0.812	2.03	1.18	-0.0686
CCTACTGGGCCAAAAAGGTCATTTATGCCGATAA	4.03	4.11	3.43	0.766	4.35	2.85	0.395	2.46
CTTACTGGGCCAAAAAGGTCATTGATGCCGATAA	4.5	4.8	4.65	1.08	5.37	3.21	0.313	2.72
TCATATAGGTAAATGCTAGGTGAAGGTCCGATCT	0.576	0.474	0.349	1.34	0.65	1.43	0.583	0.324
